Efa HMGR inh: inhibitors of E. faecalis class II HMGR, primary screen, biochemical, Enterococcus faecalis | HMG-CoA reductase (Enterococcus faecalis, mvaE) | purified E. faecalis HMGR, NADPH absorbance 340 nm kinetic | inhibition, % at 10 µM | 190,000 compounds, 0.41% hits;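 active = inhibition above a set limit, the median over all tested compounds plus 3 SD, cut at about 9.5% in these data; inconclusive = no clear call, values can overlap the other calls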;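 also: enzyme runs in reverse so mevalonate oxidation gives rising NADPH absorbance; 0% = complete reaction with DMSO and 100% = background rate lacking mevalonate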
Autophagy HCS: autophagy modulators in MEF cells, primary screen, imaging, high-content, MEF GFP-LC3; MEF GFP-LC3 puncta imaging; test concentration mostly 10 µM; calls only at 10 µM (by protocol); 190,000 compounds, 0.98% hits;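 active = percentage of spot-positive cells more than 3 SD above its plate mean, without a fluorescence outlier flag or 80% toxicity; inconclusive = no clear call, values can overlap the other calls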;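 also: spot-positive cell cutoff set from DMSO-treated cells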
INS promoter inh: inhibitors of insulin promoter-driven GFP, primary screen, imaging, TRM-6 cells (human fetal islet line), eGFP reporter, cell count | reporter expression induced with tamoxifen | inhibition, % at 2 µM | 130,000 compounds, 0.9% hits | AID 1273, 2008;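 active = inhibition above the mean plus 3 SD, with well images judged a real hit on visual review, cut at about 60% in these data, passing the limit was not always enough; inconclusive = inhibition over the cutoff but images rejected on review; inactive = inhibition not above the cutoff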
Insulin prom up: insulin promoter activators in MIN6 cells, imaging, high-content screening, mouse beta cells. 190,000 compounds, 0.3% hits. AID 1625, 2009. MIN6 insulin promoter-GFP reporter; hits give high values. z-score at 5 µM;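 active = z-score above 3 at 5 µM with at least 500 cells counted in the well; inconclusive = wells under 500 cells, flagged as cytotoxic or low count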
Active calls of the source: *; i = inactive; ? = inconclusive; . = no result shown; + = active, no number. Most compounds without a hit are left out; they make up all but 1.9% or so of the library.

SMILES	Efa HMGR inh	Autophagy HCS	INS promoter inh	Insulin prom up
O=C(NN1CCOCC1)c1cc(S(=O)(=O)Nc2cccc(C(F)(F)F)c2)ccc1Cl	-5	i	.	0.8
COc1ccc(/C(O)=C/c2nc3ccccc3n(-c3ccccc3)c2=O)cc1	-1	+	-17	.
Cc1ccc(S(=O)(=O)Nc2cccc(/C=C/C(=O)O)c2)cc1	11*	i	.	-0.37
Brc1ccc(-c2ccc(/C=N/Nc3nc(N4CCOCC4)nc(N4CCOCC4)n3)o2)cc1	3	+	-67	0.14
Cc1ccc(CCNc2ccc3ccccc3c2)cn1	-1	i	49	.
Cc1cc2oc(C(=O)Nc3ccc(S(=O)(=O)Nc4onc(C)c4C)cc3)cc(=O)c2cc1Cl	.	.	.	-0.04
O=C(N/N=C/c1ccc(Br)s1)c1c[nH]c2ccccc12	0	i	.	0.06
CCOC(=O)c1cc(=O)n2nc(-c3ccccc3F)nc2s1	-2	i	86*	0.98
O=C(CSc1nnc(-c2ccco2)n1-c1ccccc1)N1CCOCC1	2	i	-3	.
C/C(=N/NC(=O)CNC(=O)c1ccncc1)c1ccco1	.	.	.	-0.02
OCCCN=c1cc(-c2ccccc2)oc2ccc(Cl)cc12	-4	i	21	.
Cc1ccc2cc([N+](=O)[O-])ccc2n1	.	.	.	-0.16
CCOc1ccc(-n2c(C)c(C(C)=O)c(C(C)=O)c2C)cc1	-4	+	-160	.
CN(Cc1ccno1)C(=O)CC1C(=O)NCCN1CC(c1ccccc1)c1ccccc1 (configuration not stated)	-5	i	.	0.77
Cc1cc(C)cc(NC(=S)N(Cc2ccc(Cl)cc2)Cc2ccc(C(=O)O)cc2)c1	-1	i	.	-0.35
Cc1ccc(-n2c(O)c(/C=N/NC(=O)C3COc4ccccc4O3)c3ccccc3c2=O)cc1 (configuration not stated)	-4	i	35	3.1*
COc1cccc(/C=C/C(=O)c2cccc([N+](=O)[O-])c2)c1OC	-8	+	.	0.04
CCN(CC)S(=O)(=O)c1ccc(NC(=O)c2cc(C(=O)OC)cc([N+](=O)[O-])c2)cc1	-2	i	71*	1
CCc1ccc(OCC(=O)N(C)C)c(Br)c1	-4	+	16	-0.68
O=C(Nc1ccccc1)Nc1ncc([N+](=O)[O-])s1	-4	+	28	0.17
Cc1ccc(-n2c(=O)c3ccccc3n(CC(=O)NCc3ccco3)c2=O)cc1	-7	i	73*	-0.95
CCCCn1c(CN(C)Cc2ccccc2)nc2c1c(=O)n(C)c(=O)n2C	-3	i	71*	-3
O=C(CCn1c(=O)sc2ccccc21)NCc1cccs1	1	i	-93	-0.07
S=C(NCCCn1ccnc1)Nc1cccc(Cl)c1	-6	i	.	0.27
Cc1ccccc1NC(=O)CSc1nnc(Cc2ccccc2)o1	3	i	75*	0.65
SMILES	Efa HMGR inh	Autophagy HCS	INS promoter inh	Insulin prom up
Cc1c(CCO)sc[n+]1CC(=O)OCCC12CC3CC(CC(C3)C1)C2	3	i	67*	0.17
CCC(Sc1ccccn1)C(=O)Nc1cccc([N+](=O)[O-])c1 (configuration not stated)	14*	i	.	0.11
Cc1ccn2c(NC3CCCCC3)c(C)nc2c1	-1	i	.	3.9*
Nc1ccc2c(c1)CC(=O)c1ccccc1S2	-4	i	77*	?
COc1ccc2c(C)nc(Nc3nc(C)cc(=O)[nH]3)nc2c1	.	+	25	.
Cc1ccc([N+](=O)[O-])cc1Nc1nc(N2CCOCC2)nc(N2CCOCC2)n1	10*	i	-62	-0.06
CC(=O)c1c(OC(=O)c2ccc(C)cc2)c2ccccc2n1C	-6	i	100*	0.43
Cc1cc(C)cc(Nc2nc3c([nH]2)c(=O)n(C)c(=O)n3C)c1	-2	i	58	0.72
CCOC(=O)N1CCC(NC(=O)c2cc(C(=O)Nc3ccc(OC)c(OC)c3)ccc2CO)CC1	1	i	.	3.4*
Cc1nc2ccccc2c(=O)n1/N=C/c1cn[nH]c1-c1ccccc1	.	.	.	-0.01
CCn1c(=O)cc(SCC(=O)NCc2ccc(C)o2)c2ccccc21	-3	i	.	0.21
COc1ccc(Cl)cc1NC(=S)NNC(=O)c1cccnc1	-7	+	-53	-0.18
O=C(Nc1cccc(Cl)c1Cl)c1cc(S(=O)(=O)NCCc2ccccc2)ccc1F	-5	i	43	0.68
O=C(CCCN1C(=O)c2ccccc2C1=O)NC1=NCCS1	-6	+	0	0.58
Cc1ccc(C2=NNC(=O)C(P(=O)(c3ccccc3)c3ccccc3)C2)cc1 (configuration not stated)	0	i	7	-0.83
O=C1CN(C(=O)c2ccc(Cl)c(S(=O)(=O)N3CCc4ccccc43)c2)c2ccccc2N1	.	.	.	-0.7
CC(=O)C1=C(C)Nc2ncnn2C1c1cccc(OCc2ccccc2)c1 (configuration not stated)	-4	.	.	-1.1
COc1ccc(N2CCN(C(=O)C3CCC(Cn4c(=S)[nH]c5ccccc5c4=O)CC3)CC2)cc1 (configuration not stated)	22*	i	.	-3.4
c1cnc(-c2noc(CN3CCN(C4CCCC4)CC3)n2)cn1	-4	i	.	1.2
CCSc1nc(C2CC2)cc(-c2cccs2)c1C#N	-11	i	23	.
O=C(CSc1nnc(COc2cccc3cccnc23)o1)N1CCCC1	12*	i	.	-0.32
Cn1cc(Cl)c(C(=O)NC(=S)Nc2sc3c(c2C#N)CCCCC3)n1	0	+	-35	0.79
CCCc1nn(C)c2c(=O)[nH]c(-c3cc(S(=O)(=O)NCCO)ccc3OCC)nc12	.	.	.	-0.21
CC(C)=NNc1nc2c(c(=O)n(C)c(=O)n2C)n1CCc1ccccc1	-3	i	.	4.2*
CCC(=O)N1CCN(c2ccc(NC(=S)NC(=O)C(C)C)cc2)CC1	-2	+	.	-0.19
SMILES	Efa HMGR inh	Autophagy HCS	INS promoter inh	Insulin prom up
COc1cccc(Cn2c(Oc3ccccc3)nc3c2c(=O)n(C)c(=O)n3C)c1	5	i	.	-0.25
Cc1ccccc1C(=O)NC1CCN(C(=O)N2CCOCC2)CC1	-3	i	75*	.
Cc1ccc(-n2nnc3c(=O)n(CC(=O)NCc4ccco4)cnc32)cc1	-2	i	.	-0.97
COc1ccc(-c2nnc(SCc3ccccc3F)o2)cc1	2	i	87*	.
COc1ccc(NC(=O)c2ccccc2NC(=O)CSc2ccccc2)cc1	-2	i	.	-0.62
COc1ccc(CCn2nnnc2C(CC(C)C)N2CCC(C(N)=O)CC2)cc1OC (configuration not stated)	-2	i	.	.
O=C(NCCN1CCOCC1)c1cccn2c(=O)c3c4c(sc3nc12)CCCC4	.	.	.	-0.4
CCCCNC(=O)C(c1ccc(-c2ccccc2)cc1)N(CCN1CCOCC1)C(=O)CCCCCN1C(=O)NC(c2ccc([N+](=O)[O-])cc2)C(C(=O)OCc2ccccc2)=C1C (configuration not stated)	-2	i	45	-0.33
